# Data from PubChem BioAssay (EPA / NIEHS).
# Results filed as inconclusive are left out. Active and inactive are the calls of the source. How the source made its calls: active means hit-call score of the fitted dose curve at least 0.9, where 1 is the maximum; inconclusive means response in the unintended direction; inactive means score below 0.9.
# Target: Glucocorticoid receptor (Homo sapiens) (UniProt P04150)
# Experiment: NVS_NR_hGR: NovaScreen (NVS) Nuclear Receptor Binding Assay for human Glucocorticoid Receptor (GR) (AID 2283363);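 on AC50: activity is loss of specific radioligand binding signal relative to DMSO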
# How it was run: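 Compounds first tested in duplicate at 25 uM, actives followed up in concentration series. Binding to extracted GR protein measured as competitive radioligand displacement, filter scintillation read 16 h post-dosing, normalised to DMSO.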
# Sequence of Glucocorticoid receptor (Homo sapiens) (P04150 whole entry, looked up): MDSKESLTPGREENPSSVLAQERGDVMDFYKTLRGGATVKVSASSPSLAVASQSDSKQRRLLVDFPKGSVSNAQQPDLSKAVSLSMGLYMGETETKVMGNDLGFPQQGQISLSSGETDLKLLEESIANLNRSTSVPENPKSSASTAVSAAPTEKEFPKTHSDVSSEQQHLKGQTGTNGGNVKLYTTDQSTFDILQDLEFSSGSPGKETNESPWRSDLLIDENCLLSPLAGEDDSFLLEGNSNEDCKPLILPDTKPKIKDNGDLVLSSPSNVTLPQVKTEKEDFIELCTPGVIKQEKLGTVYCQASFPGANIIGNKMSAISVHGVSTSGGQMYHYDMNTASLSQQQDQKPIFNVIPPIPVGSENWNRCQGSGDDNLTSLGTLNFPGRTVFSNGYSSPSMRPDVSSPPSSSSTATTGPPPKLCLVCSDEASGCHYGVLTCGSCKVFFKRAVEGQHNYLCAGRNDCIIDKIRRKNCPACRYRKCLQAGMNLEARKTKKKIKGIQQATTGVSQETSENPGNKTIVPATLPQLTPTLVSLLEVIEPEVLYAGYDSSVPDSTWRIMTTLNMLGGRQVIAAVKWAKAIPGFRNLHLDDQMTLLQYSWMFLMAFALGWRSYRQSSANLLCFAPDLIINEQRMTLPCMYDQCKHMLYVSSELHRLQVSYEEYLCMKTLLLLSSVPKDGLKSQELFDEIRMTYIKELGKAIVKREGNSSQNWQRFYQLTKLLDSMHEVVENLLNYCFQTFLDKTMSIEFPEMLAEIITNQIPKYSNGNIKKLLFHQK
SMILES,outcome,AC50
CNc1cnn(-c2cccc(C(F)(F)F)c2)c(=O)c1Cl,inactive,
CCCOCC(=Nc1ccc(Cl)cc1C(F)(F)F)n1ccnc1,,7.9 µM (active)
CCCCN(CC)c1c([N+](=O)[O-])cc(C(F)(F)F)cc1[N+](=O)[O-],inactive,
COc1ccc(C(=CC(=O)N2CCOCC2)c2ccc(Cl)cc2)cc1OC,,13.4 µM (active)
CCCSP(=O)(OCC)SCCC,inactive,
C#CC(C)(C)NC(=O)c1cc(Cl)cc(Cl)c1,inactive,
CCOP(=S)(OCC)Oc1ccc([N+](=O)[O-])cc1,,6.96 µM (active)
C=C(C)[C@H]1Cc2c(ccc3c2O[C@@H]2COc4cc(OC)c(OC)cc4[C@@H]2C3=O)O1,,0.425 µM (active)
CC(C)N(C(=O)SCC(Cl)=C(Cl)Cl)C(C)C,inactive,
CNC(=O)ON=C(C)SC,inactive,
FC(F)C(F)(F)OCC(Cn1cncn1)c1ccc(Cl)cc1Cl (stereo not drawn),,8.87 µM (active)
CCOP(=S)(OCC)Oc1cc(C)nc(C(C)C)n1,inactive,
CCC(CC)Nc1c([N+](=O)[O-])cc(C)c(C)c1[N+](=O)[O-],inactive,
